Results reported in PubChem BioAssay.
For some of these results: Measured potencies and affinities stand elsewhere. Active and inactive are the calls of the source. Unless noted, no rule for the calls is given here.

How the values were obtained:
[1] = antimalarial activity against Dd2 strain (AID 2302;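 active = growth inhibition above 50% at the single 2 µM test dose, taken to imply half-maximal potency below 2 µM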;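 also: 0% = DMSO untreated growth and 100% = chloroquine plus artemisinin killed control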); conditions: P. falciparum Dd2 in RBCs, LDH growth readout, 72 h; at 2 µM; hits give high values
[2] = HepG2 cytotoxicity, primary screen, cytotoxicity control for P. falciparum antimalarial project, cell-based, ATP luminescence (AID 2303;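 active = inhibition above 50%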;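 also: 0% = DMSO wells and 100% = digitonin-killed cells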); conditions: HepG2 viability, 24-48 h, at 10 µM, hits give high values
[3] = biological target: L-lactate dehydrogenase (Plasmodium falciparum (isolate CDC / Honduras)) (UniProt Q27743); assay: PfLDH activity inhibition – cell lysate, 3D7 strain, counter-screen for P. falciparum growth inhibition project (AID 2304);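 also: 0% = vehicle and 100% = reference inhibitor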; conditions: P. falciparum 3D7 crude extract, LDH APAD/NBT absorbance; at 2 µM; hits give high values
[4] = inhibition of 3D7 malaria parasite growth – strain 3D7 (AID 2306);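 also: 0% = DMSO wells and 100% = chloroquine plus artemisinin control wells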; conditions: P. falciparum 3D7 erythrocytic growth, LDH absorbance, 72 h; at 2 µM; hits give high values
[5] = biological target: Calcium-dependent protein kinase 1 (Plasmodium falciparum (isolate 3D7)) (UniProt P62344); assay: PfCDPK1 kinase inhibitors, biochemical, TCAMS library (AID 1159585; cut-off not given, nearly all actives have IC50 up to about 0.98 µM;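 also: inhibitors leave more ATP so luminescence rises with inhibition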); conditions: recombinant PfCDPK1, Kinase-Glo ATP depletion luminescence
[6] = biological target: Plasmodium falciparum protein kinase 6 (PK6, PF3D7_1337100) (UniProt Q8IDW1); assay: PfPK6 kinase inhibitors, biochemical, TCAMS library (AID 1159586); conditions: recombinant PfPK6, Kinase-Glo ATP depletion luminescence
[7] = biological target: Protein kinase 7 (PK7), Plasmodium falciparum 3D7 (PF3D7_0213400) (UniProt Q7YTF7); assay: inhibition of Plasmodium PK7 catalytic activity – biochemical, TCAMS antimalarial set, Kinase-Glo luminescence (AID 1159587); conditions: recombinant PfPK7, Kinase-Glo ATP depletion luminescence
[8] = biological target: Calcium-dependent protein kinase 4 (Plasmodium falciparum (isolate 3D7)) (UniProt Q8IBS5); assay: PfCDPK4 kinase inhibitors, biochemical, TCAMS library (AID 1159588; cut-off not given, nearly all actives have IC50 up to about 0.91 µM); conditions: recombinant PfCDPK4, Kinase-Glo ATP depletion luminescence
Calcium-dependent protein kinase 4 (Plasmodium falciparum (isolate 3D7)), sequence (Q8IBS5 whole entry, looked up): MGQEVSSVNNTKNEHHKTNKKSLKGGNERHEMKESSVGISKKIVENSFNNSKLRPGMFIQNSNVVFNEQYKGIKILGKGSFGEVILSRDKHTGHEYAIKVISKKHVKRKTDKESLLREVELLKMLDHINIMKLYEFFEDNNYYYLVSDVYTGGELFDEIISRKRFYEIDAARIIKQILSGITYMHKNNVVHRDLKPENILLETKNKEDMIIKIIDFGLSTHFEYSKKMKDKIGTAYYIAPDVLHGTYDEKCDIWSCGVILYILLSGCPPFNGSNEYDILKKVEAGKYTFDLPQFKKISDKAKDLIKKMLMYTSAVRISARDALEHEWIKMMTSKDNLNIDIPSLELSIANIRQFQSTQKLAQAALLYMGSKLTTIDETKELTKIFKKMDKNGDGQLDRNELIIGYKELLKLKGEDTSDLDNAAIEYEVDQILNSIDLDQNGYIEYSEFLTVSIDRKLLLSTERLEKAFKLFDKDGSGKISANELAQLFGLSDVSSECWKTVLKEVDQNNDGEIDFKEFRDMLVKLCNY

Protein kinase 7 (PK7), Plasmodium falciparum 3D7 (PF3D7_0213400), sequence (Q7YTF7 1-343): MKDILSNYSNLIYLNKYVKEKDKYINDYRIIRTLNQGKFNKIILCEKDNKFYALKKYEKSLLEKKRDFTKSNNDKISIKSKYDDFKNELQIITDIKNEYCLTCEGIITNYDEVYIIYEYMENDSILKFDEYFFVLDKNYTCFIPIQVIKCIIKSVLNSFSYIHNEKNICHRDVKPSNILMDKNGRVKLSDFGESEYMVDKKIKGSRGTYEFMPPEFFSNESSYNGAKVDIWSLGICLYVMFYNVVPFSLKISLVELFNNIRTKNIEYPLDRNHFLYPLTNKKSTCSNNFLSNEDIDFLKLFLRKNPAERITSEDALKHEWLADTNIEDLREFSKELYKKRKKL
Calcium-dependent protein kinase 1 (Plasmodium falciparum (isolate 3D7)), sequence (P62344 whole entry, looked up): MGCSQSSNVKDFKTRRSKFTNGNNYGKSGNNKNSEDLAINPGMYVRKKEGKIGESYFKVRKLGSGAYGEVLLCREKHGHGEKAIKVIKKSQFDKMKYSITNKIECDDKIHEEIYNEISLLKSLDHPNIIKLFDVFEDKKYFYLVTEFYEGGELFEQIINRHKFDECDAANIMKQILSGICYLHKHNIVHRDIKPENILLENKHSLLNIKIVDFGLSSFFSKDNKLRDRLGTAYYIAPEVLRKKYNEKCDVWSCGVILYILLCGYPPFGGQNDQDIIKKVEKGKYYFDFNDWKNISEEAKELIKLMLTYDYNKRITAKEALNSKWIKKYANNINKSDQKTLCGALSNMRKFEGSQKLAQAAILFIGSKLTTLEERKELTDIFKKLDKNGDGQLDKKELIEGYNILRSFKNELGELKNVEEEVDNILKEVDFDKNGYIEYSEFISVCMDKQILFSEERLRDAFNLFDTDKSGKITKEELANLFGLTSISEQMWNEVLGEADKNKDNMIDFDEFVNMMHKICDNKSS
L-lactate dehydrogenase (Plasmodium falciparum (isolate CDC / Honduras)), sequence (Q27743 whole entry, looked up): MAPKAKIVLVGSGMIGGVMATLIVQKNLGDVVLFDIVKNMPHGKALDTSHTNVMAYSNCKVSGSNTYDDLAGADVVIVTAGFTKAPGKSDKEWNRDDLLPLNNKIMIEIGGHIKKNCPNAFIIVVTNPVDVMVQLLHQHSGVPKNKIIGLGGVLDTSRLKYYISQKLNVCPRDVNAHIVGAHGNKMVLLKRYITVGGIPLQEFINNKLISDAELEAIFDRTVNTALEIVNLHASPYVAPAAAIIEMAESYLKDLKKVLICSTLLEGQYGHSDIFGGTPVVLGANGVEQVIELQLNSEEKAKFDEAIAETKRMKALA
Plasmodium falciparum protein kinase 6 (PK6, PF3D7_1337100), sequence (Q8IDW1 1-305): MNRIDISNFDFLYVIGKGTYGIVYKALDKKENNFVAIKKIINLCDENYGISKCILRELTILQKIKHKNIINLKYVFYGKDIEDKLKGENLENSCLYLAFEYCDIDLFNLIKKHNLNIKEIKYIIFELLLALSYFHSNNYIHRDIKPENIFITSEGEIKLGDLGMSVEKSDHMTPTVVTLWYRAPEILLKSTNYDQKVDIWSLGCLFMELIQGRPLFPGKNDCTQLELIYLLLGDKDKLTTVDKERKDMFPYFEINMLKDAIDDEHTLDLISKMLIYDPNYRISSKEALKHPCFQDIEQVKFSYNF

SMILES	growth inhibition [1]	inhibition [2]	inhibition [3]	growth inhibition [4]	outcome [5]	outcome [6]	outcome [7]	outcome [8]
CCOc1ccc2nc(-c3ccccc3)cc(NN=Cc3ccncc3)c2c1	101% (active)	19% (inactive)	0% (inactive)	102% (active)	inactive	inactive	inactive	inactive
Cc1ccc2ccccc2c1CCCON1C(N)=NC(N)=NC1(C)C	97% (active)	65% (active)	5% (inactive)	95% (active)	inactive	inactive	inactive	inactive
N#Cc1ccc2c(c1)CCN(CCC1CCC(NC(=O)/C=C/c3ccc4ccccc4c3)CC1)CC2 (centres undefined)	12% (inactive)	20% (inactive)	4% (inactive)	97% (active)	inactive	inactive	inactive	inactive
c1cc(CNC2Cc3ccc(-c4cccs4)cc3C2)cc(-n2ccnc2)c1 (centres undefined)	63% (active)	0% (inactive)	-1% (inactive)	100% (active)	inactive	inactive	inactive	inactive
O=C(Nc1cccc(F)c1)c1ccc(C(=O)NC2CCN(CC3CCCCC3)CC2)cc1	16% (inactive)	22% (inactive)	-7% (inactive)	96% (active)	inactive	inactive	inactive	inactive
CCn1c(Sc2ccc([N+](=O)[O-])c(C#N)c2)nnc1-c1cccc(Cl)c1	22% (inactive)	8% (inactive)	2% (inactive)	89% (active)	inactive	inactive	inactive	inactive
CCCCCCN1CCC(CNCc2cccc([N+](=O)[O-])c2)CC1	15% (inactive)	16% (inactive)	-1% (inactive)	95% (active)	inactive	inactive	inactive	inactive
CC(C)N1CCN(c2ccc(OCCCCN3CCN(c4cccc(Cl)c4Cl)CC3)cc2Cl)CC1	34% (inactive)	63% (active)	-1% (inactive)	89% (active)	inactive	inactive	inactive	inactive
Cc1cccc2[nH]c(-c3ccc(-c4ccc(CN5CCN(CCO)CC5)cc4)s3)nc12	47% (inactive)	34% (inactive)	0% (inactive)	92% (active)	inactive	inactive	inactive	inactive
CN(Cc1ccccc1)C1CCCN(c2cc(NC(=O)c3cccs3)ccn2)C1 (centres undefined)	90% (active)	2% (inactive)	-1% (inactive)	88% (active)	inactive	inactive	inactive	inactive
COc1ccc(CC2(c3ccc(F)cc3)N=C(N)N(CCCc3ccc4c(c3)OCO4)C2=O)cc1 (centres undefined)	97% (active)	60% (active)	3% (inactive)	98% (active)	inactive	inactive	inactive	inactive
Cc1cccc(CN2CCCN(Cc3ccc(C(=O)Nc4ccc(C)c(F)c4)cc3)CC2)c1	3% (inactive)	47% (inactive)	-4% (inactive)	85% (active)	inactive	inactive	inactive	inactive
COc1cc(N(C)Cc2cnc3nc(N)nc(N)c3n2)cc(OC)c1OC	2% (inactive)	32% (inactive)	1% (inactive)	95% (active)	inactive	inactive	inactive	inactive
O=C(NCc1ccc(Cl)c(Cl)c1)c1ccc(-c2nc3cc(F)c(F)cc3[nH]2)cc1	12% (inactive)	-2% (inactive)	-2% (inactive)	81% (active)	inactive	inactive	inactive	inactive
CN(C)CCCNCc1cn(S(=O)(=O)c2ccccc2Cl)c2ccccc12	71% (active)	20% (inactive)	-6% (inactive)	92% (active)	inactive	inactive	inactive	inactive
CCNc1cc(C(=O)N[C@@H](Cc2ccccc2)[C@H](O)CNCCc2cccc3ccccc23)cc(N2CCCC2=O)c1	39% (inactive)	12% (inactive)	3% (inactive)	86% (active)	inactive	inactive	inactive	inactive
CN1CCN(CC(=O)Nc2ccc(-c3cccc(-c4nc5ccc(F)cc5[nH]4)c3)cc2)CC1	100% (active)	18% (inactive)	3% (inactive)	100% (active)	inactive	inactive	inactive	inactive
CC1(C)N=C(N)N=C(N)N1OCc1cc(Cl)cc2c1OCOC2	64% (active)	65% (active)	-1% (inactive)	95% (active)	inactive	inactive	inactive	inactive
O=C(NC1CCCC1)c1ccc(N2CCC(NCc3cc4cc(Cl)ccc4[nH]3)CC2)cc1	-10% (inactive)	21% (inactive)	-2% (inactive)	91% (active)	inactive	inactive	inactive	inactive

SMILES	growth inhibition [1]	inhibition [2]	inhibition [3]	growth inhibition [4]	outcome [5]	outcome [6]	outcome [7]	outcome [8]
CN1CCN(c2cc(-c3cccc(C(F)(F)F)c3)nc(-c3ccncc3)n2)CC1	98% (active)	38% (inactive)	1% (inactive)	102% (active)	inactive	inactive	inactive	inactive
CCC1CN2CCc3c([nH]c4ccccc34)C2CC1CC1=NCCc2c1[nH]c1ccc(OC)cc21 (centres undefined)	68% (active)	99% (active)	1% (inactive)	101% (active)	inactive	inactive	inactive	inactive
CCCCCNc1nc(Nc2ccccc2C)nc2ccccc12	30% (inactive)	5% (inactive)	-7% (inactive)	100% (active)	inactive	inactive	inactive	inactive
COc1ccc(Cn2ccc3c4c(N)nc(N)nc4ccc32)cc1	93% (active)	90% (active)	7% (inactive)	101% (active)	inactive	inactive	inactive	inactive
O=C(/C=C/c1ccc(Cl)c(Cl)c1)NC1CCN(CCNC(=O)c2cccc(Cl)c2)CC1	45% (inactive)	22% (inactive)	0% (inactive)	103% (active)	inactive	inactive	inactive	inactive
COc1ccc2ncn(-c3ccc(C(N)=O)c(OCc4ccccc4C(F)(F)F)c3)c2c1	100% (active)	18% (inactive)	3% (inactive)	98% (active)	inactive	inactive	inactive	inactive
COc1ccc(-c2cnc(NCc3ccccc3)nc2)cc1CNC1CCN(C)CC1	64% (active)	19% (inactive)	1% (inactive)	96% (active)	inactive	inactive	inactive	inactive
O=C(Nc1ccc2c(c1)CCN2C1CCN(Cc2cccc(F)c2F)C1)c1ccco1 (centres undefined)	90% (active)	-4% (inactive)	0% (inactive)	87% (active)	inactive	inactive	inactive	inactive
CCC(Nc1noc(-c2c(-c3ccccc3)noc2C)n1)c1ccccc1 (centres undefined)	85% (active)	4% (inactive)	1% (inactive)	99% (active)	inactive	inactive	inactive	inactive
CCCCCC(NCCCC)c1ccc(OCCOc2ccc(C(CCCCC)NCCCC)cc2)cc1 (centres undefined)	96% (active)	99% (active)	-2% (inactive)	88% (active)	inactive	inactive	inactive	inactive
CC(=O)c1sc2ccccc2c1O	-2% (inactive)	14% (inactive)	6% (inactive)	91% (active)	inactive	inactive	inactive	inactive
O=C(NCCCCN1CCC(c2ccc3c(c2OCCCO)CCCC3)CC1)c1ccc(-c2ccc(C(F)(F)F)cc2)cc1	53% (active)	98% (active)	1% (inactive)	83% (active)	inactive	inactive	inactive	inactive
C=CCOC(=O)N1CCC(CNCc2cccc(-c3cccc(-c4nc5ccccc5[nH]4)c3)c2)C1 (centres undefined)	46% (inactive)	16% (inactive)	-3% (inactive)	100% (active)	inactive	inactive	inactive	inactive
C=CCOc1ccc(C2C(C(=O)OC)=C(C)NC3=C2C(=O)c2ccccc23)cc1OC (centres undefined)	65% (active)	-4% (inactive)	-8% (inactive)	82% (active)	inactive	inactive	inactive	inactive
CN1CCN(CC(O)CNC(=O)Nc2ccc(Br)cc2)CC1 (centres undefined)	100% (active)	5% (inactive)	-2% (inactive)	100% (active)	inactive	inactive	inactive	inactive
CC(C)CN1CCN(CCNc2c3ccccc3nc3ccccc23)CC1	79% (active)	26% (inactive)	0% (inactive)	97% (active)	inactive	inactive	inactive	inactive
Cc1cc(C(F)(F)F)n2nc(C(=O)N(C)Cc3cncn3Cc3ccc(F)cc3)cc2n1	96% (active)	-1% (inactive)	0% (inactive)	101% (active)	inactive	inactive	inactive	inactive
CN1CCN(c2ccnc3ccc(NC(=O)Nc4cccc5c(C#N)cccc45)cc23)CC1	40% (inactive)	-6% (inactive)	8% (inactive)	91% (active)	inactive	inactive	inactive	inactive
O=S(=O)(c1ccc2ccccc2c1)N1CCCN(Cc2ccc(OCCCN3CCCCC3)cc2)CC1	11% (inactive)	43% (inactive)	-3% (inactive)	98% (active)	inactive	inactive	inactive	inactive
